# Assays:
# [1] = target: BDNF/NT-3 growth factors receptor (Homo sapiens) (UniProt Q16620); settings: at 10 µM
# [2] = target: T1, Tyrosine-protein kinase TXK (Homo sapiens) (UniProt P42681); settings: at 1 µM
# T1 sequence (whole entry): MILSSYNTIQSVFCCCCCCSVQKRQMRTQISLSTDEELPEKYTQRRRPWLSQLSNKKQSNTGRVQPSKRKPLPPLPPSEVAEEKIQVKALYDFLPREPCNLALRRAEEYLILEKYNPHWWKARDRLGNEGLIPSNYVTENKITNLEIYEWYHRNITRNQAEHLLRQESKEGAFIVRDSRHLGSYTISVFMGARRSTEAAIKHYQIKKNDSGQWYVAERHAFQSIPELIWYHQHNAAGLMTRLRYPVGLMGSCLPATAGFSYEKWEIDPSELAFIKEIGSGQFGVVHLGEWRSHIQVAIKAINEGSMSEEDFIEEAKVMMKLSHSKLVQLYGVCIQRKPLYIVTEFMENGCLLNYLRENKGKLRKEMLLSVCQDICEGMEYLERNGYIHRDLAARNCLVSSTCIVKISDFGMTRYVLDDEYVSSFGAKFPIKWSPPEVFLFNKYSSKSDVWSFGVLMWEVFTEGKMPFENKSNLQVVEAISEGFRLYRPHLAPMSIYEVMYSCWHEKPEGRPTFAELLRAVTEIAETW
# [3] = target: T1, Tyrosine-protein kinase TXK (Homo sapiens); settings: at 10 µM
# [4] = target: T2, Serine/threonine-protein kinase ULK2 (Homo sapiens) (UniProt Q8IYT8); settings: at 1 µM
# T2 sequence (whole entry): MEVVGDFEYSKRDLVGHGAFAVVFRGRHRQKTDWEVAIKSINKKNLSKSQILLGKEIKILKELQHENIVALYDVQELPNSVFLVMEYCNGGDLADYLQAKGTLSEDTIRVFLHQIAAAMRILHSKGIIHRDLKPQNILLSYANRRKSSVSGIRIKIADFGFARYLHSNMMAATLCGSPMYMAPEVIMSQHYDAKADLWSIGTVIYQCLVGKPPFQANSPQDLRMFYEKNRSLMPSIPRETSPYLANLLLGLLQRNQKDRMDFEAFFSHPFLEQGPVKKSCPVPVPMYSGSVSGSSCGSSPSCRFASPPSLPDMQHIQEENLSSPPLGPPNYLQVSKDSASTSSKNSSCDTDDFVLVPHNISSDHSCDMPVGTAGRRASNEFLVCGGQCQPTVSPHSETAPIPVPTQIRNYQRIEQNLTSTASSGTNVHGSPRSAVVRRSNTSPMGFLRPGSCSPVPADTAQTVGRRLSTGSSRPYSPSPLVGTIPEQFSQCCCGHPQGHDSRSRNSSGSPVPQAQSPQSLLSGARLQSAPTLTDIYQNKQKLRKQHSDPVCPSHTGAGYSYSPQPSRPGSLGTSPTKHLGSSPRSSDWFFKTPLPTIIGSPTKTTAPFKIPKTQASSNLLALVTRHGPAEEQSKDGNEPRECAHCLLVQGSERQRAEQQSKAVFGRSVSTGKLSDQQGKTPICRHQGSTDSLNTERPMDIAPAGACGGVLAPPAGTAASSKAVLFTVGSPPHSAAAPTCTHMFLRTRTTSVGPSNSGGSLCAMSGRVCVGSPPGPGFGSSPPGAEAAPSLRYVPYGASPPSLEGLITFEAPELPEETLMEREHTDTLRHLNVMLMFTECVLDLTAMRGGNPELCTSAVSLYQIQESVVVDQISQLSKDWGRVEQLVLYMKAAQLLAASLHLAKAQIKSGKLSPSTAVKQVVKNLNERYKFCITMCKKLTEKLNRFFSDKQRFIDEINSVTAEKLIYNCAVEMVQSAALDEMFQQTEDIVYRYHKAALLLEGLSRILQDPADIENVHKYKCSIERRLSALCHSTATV
# [5] = target: T2, Serine/threonine-protein kinase ULK2 (Homo sapiens); settings: at 10 µM
# [6] = target: T3, Serine/threonine-protein kinase ULK3 (Homo sapiens) (UniProt Q6PHR2); settings: at 1 µM
# T3 sequence (whole entry): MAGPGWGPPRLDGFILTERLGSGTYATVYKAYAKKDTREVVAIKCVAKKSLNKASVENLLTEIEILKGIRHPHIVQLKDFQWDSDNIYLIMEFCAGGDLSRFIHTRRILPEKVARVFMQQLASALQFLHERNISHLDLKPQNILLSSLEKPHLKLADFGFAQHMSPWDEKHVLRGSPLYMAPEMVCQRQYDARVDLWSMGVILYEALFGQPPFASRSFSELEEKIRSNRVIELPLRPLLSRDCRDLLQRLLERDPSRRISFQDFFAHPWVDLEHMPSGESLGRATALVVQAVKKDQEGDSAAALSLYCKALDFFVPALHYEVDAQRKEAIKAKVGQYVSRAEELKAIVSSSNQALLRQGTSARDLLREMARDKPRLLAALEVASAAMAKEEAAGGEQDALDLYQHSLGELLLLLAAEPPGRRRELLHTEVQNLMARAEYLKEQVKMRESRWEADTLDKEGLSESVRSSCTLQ
# [7] = target: T3, Serine/threonine-protein kinase ULK3 (Homo sapiens); settings: at 10 µM
# [8] = target: Serine/threonine-protein kinase VRK2 (Homo sapiens) (UniProt Q86Y07); settings: at 1 µM
# [9] = target: Serine/threonine-protein kinase VRK2 (Homo sapiens) (UniProt Q86Y07); settings: at 10 µM
# [10] = target: Serine/threonine-protein kinase WNK2 (Homo sapiens) (UniProt Q9Y3S1); settings: at 1 µM;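 also: residual WNK2 kinase activity expressed as percent of uninhibited control, assayed in MOPS buffer at pH 7.0 containing EDTA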
# Chain of Serine/threonine-protein kinase WNK2 (Homo sapiens) (Q9Y3S1 whole entry): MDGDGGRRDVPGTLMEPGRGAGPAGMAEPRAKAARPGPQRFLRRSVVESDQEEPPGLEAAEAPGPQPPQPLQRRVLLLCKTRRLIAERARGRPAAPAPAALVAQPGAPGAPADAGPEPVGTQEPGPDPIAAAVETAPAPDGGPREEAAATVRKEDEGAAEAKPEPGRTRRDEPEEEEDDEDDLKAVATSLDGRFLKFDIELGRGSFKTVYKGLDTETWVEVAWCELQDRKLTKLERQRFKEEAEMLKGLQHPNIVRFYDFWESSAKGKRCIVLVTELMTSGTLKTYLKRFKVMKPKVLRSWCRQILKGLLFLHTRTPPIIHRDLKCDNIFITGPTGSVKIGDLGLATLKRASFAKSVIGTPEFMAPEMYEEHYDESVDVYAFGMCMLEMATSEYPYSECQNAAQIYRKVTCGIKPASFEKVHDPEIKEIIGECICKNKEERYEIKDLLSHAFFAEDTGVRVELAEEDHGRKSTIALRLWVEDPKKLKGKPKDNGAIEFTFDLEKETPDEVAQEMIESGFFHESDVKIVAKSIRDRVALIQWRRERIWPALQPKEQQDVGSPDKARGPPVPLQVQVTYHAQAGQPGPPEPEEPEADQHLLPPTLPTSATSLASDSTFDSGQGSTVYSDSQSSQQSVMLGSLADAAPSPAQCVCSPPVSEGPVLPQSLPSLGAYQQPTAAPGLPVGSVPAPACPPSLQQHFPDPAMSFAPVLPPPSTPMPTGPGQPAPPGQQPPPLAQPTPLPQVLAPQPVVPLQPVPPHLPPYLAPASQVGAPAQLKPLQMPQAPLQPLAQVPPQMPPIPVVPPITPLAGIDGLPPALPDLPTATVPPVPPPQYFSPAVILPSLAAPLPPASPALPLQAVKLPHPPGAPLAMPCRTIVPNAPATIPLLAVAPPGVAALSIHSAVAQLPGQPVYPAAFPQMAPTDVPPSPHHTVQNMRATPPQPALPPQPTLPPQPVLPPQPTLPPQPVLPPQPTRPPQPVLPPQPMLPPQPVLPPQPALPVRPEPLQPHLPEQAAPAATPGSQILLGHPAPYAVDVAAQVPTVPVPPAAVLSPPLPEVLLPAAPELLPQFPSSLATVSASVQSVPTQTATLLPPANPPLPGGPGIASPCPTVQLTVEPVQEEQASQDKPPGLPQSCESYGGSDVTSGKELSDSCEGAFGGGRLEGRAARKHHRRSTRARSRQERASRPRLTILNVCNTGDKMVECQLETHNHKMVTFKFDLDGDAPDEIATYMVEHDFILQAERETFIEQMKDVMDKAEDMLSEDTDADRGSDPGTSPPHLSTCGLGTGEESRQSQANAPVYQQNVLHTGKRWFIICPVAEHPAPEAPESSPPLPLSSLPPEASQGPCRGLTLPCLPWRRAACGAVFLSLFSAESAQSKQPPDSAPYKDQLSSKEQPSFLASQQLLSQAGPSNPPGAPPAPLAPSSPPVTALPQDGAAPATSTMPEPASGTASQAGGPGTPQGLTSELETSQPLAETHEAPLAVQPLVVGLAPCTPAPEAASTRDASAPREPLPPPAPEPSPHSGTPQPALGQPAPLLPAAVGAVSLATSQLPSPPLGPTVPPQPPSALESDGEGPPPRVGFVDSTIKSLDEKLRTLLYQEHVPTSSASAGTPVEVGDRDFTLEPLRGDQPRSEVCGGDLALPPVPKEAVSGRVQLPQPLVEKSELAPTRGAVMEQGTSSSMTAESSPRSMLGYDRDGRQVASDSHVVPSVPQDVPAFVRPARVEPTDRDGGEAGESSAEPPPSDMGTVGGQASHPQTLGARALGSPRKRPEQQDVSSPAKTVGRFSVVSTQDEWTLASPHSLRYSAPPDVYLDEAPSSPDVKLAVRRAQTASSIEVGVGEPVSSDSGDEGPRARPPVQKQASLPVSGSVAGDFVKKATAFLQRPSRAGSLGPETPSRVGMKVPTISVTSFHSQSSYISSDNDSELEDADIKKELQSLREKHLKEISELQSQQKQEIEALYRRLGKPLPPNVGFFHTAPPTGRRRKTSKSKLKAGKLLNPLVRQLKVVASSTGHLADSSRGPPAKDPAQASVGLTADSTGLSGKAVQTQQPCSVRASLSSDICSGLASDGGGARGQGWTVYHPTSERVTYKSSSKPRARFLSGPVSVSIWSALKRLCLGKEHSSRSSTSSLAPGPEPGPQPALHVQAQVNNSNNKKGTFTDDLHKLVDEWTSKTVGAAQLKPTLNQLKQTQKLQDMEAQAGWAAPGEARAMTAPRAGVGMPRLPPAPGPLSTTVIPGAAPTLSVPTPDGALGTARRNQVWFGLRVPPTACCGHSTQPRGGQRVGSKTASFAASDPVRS
# Chain of Serine/threonine-protein kinase VRK2 (Homo sapiens) (Q86Y07 whole entry): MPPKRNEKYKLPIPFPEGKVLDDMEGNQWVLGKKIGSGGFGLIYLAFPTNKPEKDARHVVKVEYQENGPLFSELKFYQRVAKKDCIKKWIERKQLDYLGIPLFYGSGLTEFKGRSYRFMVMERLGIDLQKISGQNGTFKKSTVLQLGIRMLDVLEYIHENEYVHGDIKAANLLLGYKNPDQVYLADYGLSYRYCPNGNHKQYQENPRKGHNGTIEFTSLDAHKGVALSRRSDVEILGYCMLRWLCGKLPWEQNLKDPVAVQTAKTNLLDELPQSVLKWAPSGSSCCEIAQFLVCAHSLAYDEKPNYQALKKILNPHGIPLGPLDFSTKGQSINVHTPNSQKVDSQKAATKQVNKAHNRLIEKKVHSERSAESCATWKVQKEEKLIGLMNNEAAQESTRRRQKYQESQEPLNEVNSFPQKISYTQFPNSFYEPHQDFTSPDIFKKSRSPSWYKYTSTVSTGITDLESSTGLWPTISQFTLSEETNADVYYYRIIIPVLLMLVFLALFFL
# Chain of BDNF/NT-3 growth factors receptor (Homo sapiens) (Q16620 32-822 limits assumed): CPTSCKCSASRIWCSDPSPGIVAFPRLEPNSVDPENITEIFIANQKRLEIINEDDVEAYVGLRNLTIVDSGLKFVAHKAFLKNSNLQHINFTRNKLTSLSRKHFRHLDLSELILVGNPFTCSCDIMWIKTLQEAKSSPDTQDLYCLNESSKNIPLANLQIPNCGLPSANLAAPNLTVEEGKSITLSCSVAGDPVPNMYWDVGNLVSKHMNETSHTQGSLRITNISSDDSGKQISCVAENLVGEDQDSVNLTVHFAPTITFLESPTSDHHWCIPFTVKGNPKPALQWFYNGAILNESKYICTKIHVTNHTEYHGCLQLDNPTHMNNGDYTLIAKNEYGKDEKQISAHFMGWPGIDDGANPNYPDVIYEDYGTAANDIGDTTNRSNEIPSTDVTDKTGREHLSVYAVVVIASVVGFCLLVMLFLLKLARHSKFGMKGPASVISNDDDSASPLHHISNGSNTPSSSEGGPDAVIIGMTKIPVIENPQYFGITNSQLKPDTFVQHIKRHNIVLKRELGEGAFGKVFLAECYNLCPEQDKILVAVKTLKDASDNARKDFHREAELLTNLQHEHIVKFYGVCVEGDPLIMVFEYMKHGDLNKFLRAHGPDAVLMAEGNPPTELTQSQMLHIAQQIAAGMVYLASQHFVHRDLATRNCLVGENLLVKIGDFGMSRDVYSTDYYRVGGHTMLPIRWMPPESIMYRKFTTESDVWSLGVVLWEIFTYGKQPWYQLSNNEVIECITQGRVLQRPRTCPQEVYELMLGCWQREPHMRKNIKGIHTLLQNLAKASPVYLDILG
Structure (SMILES),residual activity [1] [%],residual activity [2] [%],residual activity [3] [%],residual activity [4] [%],residual activity [5] [%],residual activity [6] [%],residual activity [7] [%],residual activity [8],residual activity [9] [%],residual activity [10]
Cc1nc(-c2ccccc2)c(-c2ccncc2)o1,53,86,88,118,112,104,104,109% (inactive),103,117% (inactive)
Nc1ccc2ncnc(NCCc3ccc(Oc4ccccc4)cc3)c2c1,58,80,61,121,108,103,87,106% (inactive),95,110% (inactive)
Cc1cc2ncc(-c3ccccc3)nc2cc1C,53,90,84,104,88,107,96,105% (inactive),96,99% (inactive)
N#CCCc1ccc2c(c1)-c1[nH]c3ccc([N+](=O)[O-])cc3c1CC(=O)N2,65,26,9,47,21,33,6,–,–,–
COc1ccc(C(=O)Nc2sc3c(c2C(N)=O)CCCC3)cc1OC,71,93,73,102,92,99,84,107% (inactive),85,104% (inactive)
CC(=O)c1ccc(N2CCOCC2)cc1O,108,85,86,106,90,106,90,107% (inactive),96,–
CN(C)c1ccc(/C=C2\C(=O)Nc3ccccc32)cc1,5,108,69,107,70,100,49,113% (inactive),87,110% (inactive)
Nc1n[nH]c2nnc(-c3c(-c4ccccc4)nn4ccccc34)cc12,52,77,60,95,96,92,87,89% (inactive),68,88% (inactive)
O=C1NC(=O)c2c1c1c3ccccc3[nH]c1c1[nH]c3cc(Br)ccc3c21,42,89,72,108,95,88,86,95% (inactive),90,96% (inactive)
Cc1ccc(NC2=CC(=O)c3sc(C)nc3C2=O)cc1,93,80,83,101,100,96,100,89% (inactive),88,88% (inactive)
N#C/C(=C(\N)Sc1ccc(N)cc1)c1ccccc1C(F)(F)F,72,74,86,119,107,95,94,101% (inactive),95,101% (inactive)
Cn1cc(/C=C2\C(=O)Nc3ccc(S(N)(=O)=O)cc32)c2ccccc21,-12,75,47,43,24,19,4,114% (inactive),93,111% (inactive)
Oc1n[nH]c2nnc(-c3c(-c4ccccc4)nn4ccccc34)cc12,84,73,67,91,91,92,95,89% (inactive),82,93% (inactive)
COc1cc2ncnc(Nc3ccc(Oc4ccccc4)cc3)c2cc1OC,147,56,34,109,95,96,79,99% (inactive),73,92% (inactive)
O=c1cc(-c2cccc3c2Sc2ccccc2S3)oc(N2CCOCC2)c1,76,91,91,107,101,94,96,97% (inactive),97,103% (inactive)
Oc1ccc(Nc2nc(-c3ccc(Cl)cc3)cs2)cc1,78,97,79,118,105,96,102,98% (inactive),102,117% (inactive)
O=c1c2ccccc2[nH]c(=S)n1CCN1CCC(=C(c2ccc(F)cc2)c2ccc(F)cc2)CC1,59,102,80,109,98,107,94,116% (inactive),99,113% (inactive)
c1ccc2c(-c3ccncc3)c[nH]c2c1,110,109,97,104,97,104,82,101% (inactive),88,107% (inactive)

Structure (SMILES),residual activity [1] [%],residual activity [2] [%],residual activity [3] [%],residual activity [4] [%],residual activity [5] [%],residual activity [6] [%],residual activity [7] [%],residual activity [8],residual activity [9] [%],residual activity [10]
O=C1Nc2cc(Br)ccc2/C1=C1/Nc2ccccc2/C1=N\O,-1,13,23,102,98,55,16,94% (inactive),90,89% (inactive)
Oc1ccc(-c2nc(-c3ccc(F)cc3)c(-c3ccncc3)[nH]2)cc1,61,78,43,112,104,102,95,117% (inactive),86,118% (inactive)
COc1ccc(OC)c2c(=S)c3ccccc3[nH]c12,92,84,86,100,102,86,101,91% (inactive),86,86% (inactive)
COc1ccc(S(=O)(=O)N(CCO)c2ccccc2CN(C)C/C=C/c2ccc(Cl)cc2)cc1,61,94,67,113,94,93,95,102% (inactive),80,100% (inactive)
COc1ccc(CNc2nc(N(CCO)CCO)nc3c2ncn3C(C)C)cc1,96,87,89,97,97,81,82,79% (inactive),46,88% (inactive)
NC(=O)c1ccc2[nH]c(-c3ccc(Oc4ccc(Cl)cc4)cc3)nc2c1,101,96,92,97,93,90,87,88% (inactive),82,90% (inactive)
CC#CC(=O)Nc1cc2c(Nc3ccc(F)c(Cl)c3)ncnc2cn1,103,52,14,99,97,116,97,97% (inactive),92,103% (inactive)
Cn1cnc2cc3c(Nc4cccc(Br)c4)ncnc3cc21,68,89,60,106,99,112,74,98% (inactive),95,105% (inactive)
CCOc1cc2ncnc(Nc3cccc(Br)c3)c2cc1OCC,88,75,24,94,78,96,71,99% (inactive),74,102% (inactive)
Cc1nc2cc3nc(-c4cccs4)cnc3cc2n1C,45,108,75,108,107,106,85,111% (inactive),84,117% (inactive)
O=C1NC(=O)c2cc(Nc3ccc(F)cc3)c(Nc3ccc(F)cc3)cc21,88,79,27,107,89,107,81,99% (inactive),86,82% (inactive)
O=C1NC(=O)/C(=C\c2ccc3nccnc3c2)S1,94,100,93,104,82,99,63,93% (inactive),92,82% (inactive)
CCC(=O)Nc1ccc2ncnc(Nc3cccc(Br)c3)c2c1,119,108,78,106,100,107,89,106% (inactive),86,99% (inactive)
Nc1nc(Nc2ccc(S(N)(=O)=O)cc2)nn1C(=S)Nc1c(F)cccc1F,0,71,32,4,0,0,1,84% (inactive),37,–
O=C(Nc1cccc(Nc2nccc(Nc3cccc(C(F)(F)F)c3)n2)c1)C1CC1,-5,60,15,101,88,97,66,93% (inactive),85,104% (inactive)
CC[n+]1c(/C=C/N(C)c2ccccc2)n(-c2ccccc2)c2ccc(-c3nc4ccccc4s3)cc21,61,83,51,110,104,112,97,110% (inactive),99,96% (inactive)
Cc1ccc(S(=O)(=O)/C=C/C#N)cc1,105,79,87,109,104,97,98,91% (inactive),97,94% (inactive)

# Reference: ChEMBL document CHEMBL2218924, “A broad activity screen in support of a chemogenomic map for kinase signalling research and drug discovery” (Biochem J, 2013)
